From PubChem BioAssay AID1159580 (chemical genetic matrix, 2015)
In all, about 5,500 compounds went through this assay and about 2,000 (36%) were called active. Another 18% or so got no clear call; they are omitted. The list shows a part of the results. Unmarked numbers belong to inactive results. Rule as the data show it: active = normalized growth mostly below about 0.91 (no sharp cut-off); inconclusive = no clear call, values can overlap the other calls; inactive = mostly above about 0.92.

Assay: chemical genetic growth profiling, strain panel (AID 1159580);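 also: tested at 20 µM; growth read once vehicle control cultures reached saturation at 30 °C; 1 = growth at the plate median or of vehicle wells; lower values mean less growth of the strain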
Conditions: S. cerevisiae deletion strains, growth OD

For COc1cc(O)c2c(=O)c(-c3ccc(O)cc3)coc2c1, the normalized growth (locus YBR021W, strain FUR4, stronger effect = lower value) was 0.832 (active), the normalized growth (locus YBR229C, strain ROT2, stronger effect = lower value) was 0.973 and the normalized growth (locus YCL029C, strain bik1, stronger effect = lower value) was 0.952. The normalized growth (locus YDL035C, strain GPR1, stronger effect = lower value) was 0.89, the normalized growth (locus YDL074C, strain BRE1, stronger effect = lower value) was 0.782 and the normalized growth (locus YDL101C, strain DUN1, stronger effect = lower value) was 0.942. For the same compound, the normalized growth (locus YDL134C, strain PPH21, stronger effect = lower value) was 0.859 (active), the normalized growth (locus YDL185W, strain tfp1, stronger effect = lower value) was 0.972 and the normalized growth (locus YDL192W, strain arf1, stronger effect = lower value) was 0.84 (active). The normalized growth (locus YDR101C, strain arx1, stronger effect = lower value) was 0.873 (active), the normalized growth (locus YDR162C, strain NBP2, stronger effect = lower value) was 0.853 and the normalized growth (locus YDR318W, strain mcm21, stronger effect = lower value) was 0.886 (active). For the same compound, the normalized growth (locus YDR388W, stronger effect = lower value) was 0.943, the normalized growth (locus YDR502C, strain sam2, stronger effect = lower value) was 0.842 (active) and the normalized growth (locus YEL061C, strain CIN8, stronger effect = lower value) was 0.93. The normalized growth (locus YER110C, stronger effect = lower value) was 0.944, the normalized growth (locus YER155C, strain BEM2, stronger effect = lower value) was 0.891 (active) and the normalized growth (locus YER167W, strain BCK2, stronger effect = lower value) was 0.853 (active). The normalized growth (locus YGL078C, strain dbp3, stronger effect = lower value) was 0.935, the normalized growth (locus YGL086W, strain mad1, stronger effect = lower value) was 0.881 (active) and the normalized growth (locus YGL248W, strain PDE1, stronger effect = lower value) was 0.874 (active). The normalized growth (locus YGR078C, strain PAC10, stronger effect = lower value) was 0.835 (active), the normalized growth (locus YGR135W, strain pre9, stronger effect = lower value) was 0.817 (active) and the normalized growth (locus YGR252W, strain gcn5, stronger effect = lower value) was 0.612 (active). For the same compound, the normalized growth (locus YHR030C, strain SLT2, stronger effect = lower value) was 0.916 (active), the normalized growth (locus YHR079C, strain IRE1 (second series), stronger effect = lower value) was 0.947 and the normalized growth (locus YHR094C, strain hxt1, stronger effect = lower value) was 0.959. The normalized growth (locus YHR129C, strain ARP1, stronger effect = lower value) was 0.899 (active), the normalized growth (locus YHR200W, strain rpn10, stronger effect = lower value) was 0.894 (active) and the normalized growth (locus YIL066C, strain RNR3, stronger effect = lower value) was 0.845 (active). For the same compound, the normalized growth (locus YIL073C, strain SPO22, stronger effect = lower value) was 0.818, the normalized growth (locus YIL125W, strain kgd1, stronger effect = lower value) was 0.964 and the normalized growth (locus YIR030C, strain dcg1, stronger effect = lower value) was 0.938. The normalized growth (locus YJL095W, strain BCK1, stronger effect = lower value) was 0.73 (active), the normalized growth (locus YJL134W, strain LCB3, stronger effect = lower value) was 0.984 and the normalized growth (locus YJL168C, strain set2, stronger effect = lower value) was 0.947. For the same compound, the normalized growth (locus YJL187C, strain SWE1 (second series), stronger effect = lower value) was 0.894, the normalized growth (locus YJR043C, strain POL32, stronger effect = lower value) was 0.771 (active) and the normalized growth (locus YJR075W, strain HOC1, stronger effect = lower value) was 0.859 (active). For the same compound, the normalized growth (locus YKL009W, strain mrt4, stronger effect = lower value) was 0.88, the normalized growth (locus YKL068W, stronger effect = lower value) was 0.969 and the normalized growth (locus YKL085W, strain MDH1 (second series), stronger effect = lower value) was 0.948. The normalized growth (locus YKL085W, strain MDH1, stronger effect = lower value) was 0.948, the normalized growth (locus YKL190W, strain CNB1, stronger effect = lower value) was 0.961 and the normalized growth (locus YKR001C, strain vps1, stronger effect = lower value) was 0.73 (active). The normalized growth (locus YLR039C, strain RIC1, stronger effect = lower value) was 0.58 (active), the normalized growth (locus YLR058C, strain SHM2, stronger effect = lower value) was 0.913 and the normalized growth (locus YLR102C, strain apc9, stronger effect = lower value) was 0.946. The normalized growth (locus YLR262C, strain YPT6, stronger effect = lower value) was 0.552 (active), the normalized growth (locus YLR268W, strain sec22, stronger effect = lower value) was 0.866 (active) and the normalized growth (locus YLR330W, strain CHS5, stronger effect = lower value) was 0.872 (active). The normalized growth (locus YLR342W, strain FKS1 (second series), stronger effect = lower value) was 0.701 (active), the normalized growth (locus YLR371W, strain rom2, stronger effect = lower value) was 0.823 (active) and the normalized growth (locus YLR418C, strain cdc73, stronger effect = lower value) was 0.61 (active). The normalized growth (locus YML016C, strain PPZ1, stronger effect = lower value) was 0.947, the normalized growth (locus YML032C, strain rad52, stronger effect = lower value) was 0.865 (active) and the normalized growth (locus YML124C, strain tub3, stronger effect = lower value) was 0.942. The normalized growth (locus YMR078C, strain ctf18, stronger effect = lower value) was 0.954, the normalized growth (locus YMR223W, strain ubp8, stronger effect = lower value) was 0.862 (active) and the normalized growth (locus YMR263W, strain SAP30, stronger effect = lower value) was 0.884 (active). The normalized growth (locus YMR307W, strain GAS1, stronger effect = lower value) was 0.642, the normalized growth (locus YNL067W, strain RPL9B, stronger effect = lower value) was 0.891 and the normalized growth (locus YNL128W, strain TEP1, stronger effect = lower value) was 0.96. The normalized growth (locus YNL153C, strain GIM3, stronger effect = lower value) was 0.941, the normalized growth (locus YNL233W, strain BNI4, stronger effect = lower value) was 0.809 (active) and the normalized growth (locus YNL250W, strain rad50, stronger effect = lower value) was 0.957. The normalized growth (locus YNL271C, strain bni1, stronger effect = lower value) was 0.94, the normalized growth (locus YNL298W, strain CLA4, stronger effect = lower value) was 0.894 (active) and the normalized growth (locus YNL307C, strain MCK1, stronger effect = lower value) was 0.816 (active). For the same compound, the normalized growth (locus YNR052C, strain pop2, stronger effect = lower value) was 0.919, the normalized growth (locus YOL006C, strain TOP1, stronger effect = lower value) was 0.489 (active) and the normalized growth (locus YOL012C, strain htz1) was 1.29. For the same compound, the normalized growth (locus YOL147C, strain pex11, stronger effect = lower value) was 0.877 (active), the normalized growth (locus YOR061W, strain CKA2, stronger effect = lower value) was 0.936 and the normalized growth (locus YOR069W, strain VPS5, stronger effect = lower value) was 0.94. The normalized growth (locus YOR136W, strain idh2, stronger effect = lower value) was 0.946, the normalized growth (locus YOR144C, strain elg1, stronger effect = lower value) was 0.918 (active) and the normalized growth (locus YOR184W, strain ser1, stronger effect = lower value) was 0.756 (active). The normalized growth (locus YOR316C, strain cot1, stronger effect = lower value) was 0.945, the normalized growth (locus YPL055C, strain LGE1, stronger effect = lower value) was 0.791 and the normalized growth (locus YPL241C, strain CIN2, stronger effect = lower value) was 0.97. The normalized growth (locus YPR119W, strain clb2, stronger effect = lower value) was 0.962, the normalized growth (locus YPR141C, strain kar3, stronger effect = lower value) was 0.967 and the normalized growth (locus YPR163C, strain tif3, stronger effect = lower value) was 0.93. The normalized growth (locus YPR167C, strain met16, stronger effect = lower value) was 0.942 and the normalized growth (strain wtn01, stronger effect = lower value) was 0.841 (active).
